The panel holds about 83,000 compounds, 20% with a hit somewhere; the sample as a whole holds those more often.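 Each cell line was grown in a 96-well plate and treated with one concentration of compound for 48 hours. Values below 10 were considered active.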 A number with no mark means an inactive call. Active and inactive are the calls of the source.

What all share (assay): NCI-60 one-dose screen, 48 h (100 = growth as untreated, 0 = no growth, -100 = all killed)
Assay [1] relates to HT29 colon. Conditions: 10 µM unless noted.
The test system of assay [2] is SNB-75 CNS. Particulars: 10 µM unless noted.
In assay [3] the test system is SNB-19 CNS. Particulars: 10 µM unless noted.
Assay [4] deals with U251 CNS. Conditions: 10 µM unless noted.
Assay [5] relates to PC-3 prostate. Conditions: 10 µM unless noted.
Assay [6] deals with SK-MEL-5 melanoma. Conditions: 10 µM unless noted.
Assay [7] deals with UACC-62 melanoma. Particulars: 10 µM unless noted.
Assay [8] deals with LOX IMVI melanoma. Conditions: 10 µM unless noted.
Assay [9] concerns SK-MEL-28 melanoma. Particulars: 10 µM.
Assay [10] relates to SK-MEL-2 melanoma. Particulars: 10 µM unless noted.
The subject of assay [11] is SN12C renal. Particulars: 10 µM unless noted.
In assay [12] the test system is UO-31 renal. Conditions: 10 µM unless noted.
Assay [13] has as its system TK-10 renal. Particulars: 10 µM unless noted.
In assay [14] the test system is ACHN renal. Particulars: 10 µM unless noted.
For assay [15], the system named is CAKI-1 renal. Conditions: 10 µM unless noted.
The subject of assay [16] is A498 renal. Conditions: 10 µM unless noted.
The subject of assay [17] is CCRF-CEM leukemia. Particulars: 10 µM unless noted.
The subject of assay [18] is MOLT-4 leukemia. Particulars: 10 µM unless noted.
Assay [19] relates to SR leukemia. Conditions: 10 µM unless noted.

As to `O=c1[nH]nnc2c1ncn2C1OC(CO)C(O)C1O` (configuration not stated), the growth in assay [1] was 50.4%; in assay [2], 44.8%; in assay [3], 105%; in [4], 97.7%; in assay [5] it was 50.6%; in assay [6], 91.8%. The growth in assay [7] is 58%; in assay [8], 22.6%; in assay [9], 102%; in assay [10], 6% (active); in [11], 97.7%; in assay [12], 36%. The growth in assay [13] was 39.8%; in assay [14], 30.2%; in assay [15], 25.2%; in assay [16], 86.7%; in assay [17], 27.5%; in assay [18] it was 26.3%. For the same compound, in assay [19], the growth was 37.7%.

With `COC(=O)C1(C)COP(=O)(Nc2ccc(OC)cc2)OC1` (configuration not stated), the growth in [1] is 101%; in assay [2] it was 92.1%; in assay [3], 103%; in [4] it was 104%; in assay [5], 99.8%; in assay [6], 105%. The growth in assay [7] is 108%; in assay [8], 96.3%; in assay [9], 108%; in [10], 96.4%; in assay [11], 102%; in assay [12], 82.7%. Moreover, the growth was 108% in assay [13]; 104% in assay [14]; 99.2% in assay [15]; 101% in assay [16]; 102% in [17]; 99.2% in assay [18]. In addition, in assay [19], the growth is 93.2%.

On to `CCN1CCN(c2cc(C)c3cc(NC(=O)c4ccc(OC)c(OC)c4)ccc3n2)CC1`, for which the growth is 13% in assay [1]; 66.9% in assay [2]; 58.1% in assay [3]; 45.6% in [4]; 49.2% in [5]; 19.4% in assay [6]. Further, the growth in assay [7] is 27.3%; in assay [8] it was 33.4%; in assay [9] it was 51.9%; in assay [10], 50.7%; in assay [11] it was 44.7%; in assay [12], 54%. The growth in assay [13] was 57.6%; in assay [14], 58.4%; in [15], 48.1%; in assay [16], -3.67% (active); in [17], 7.94% (active); in assay [18], 16.2%. For the same compound, the growth in assay [19] is 1.64% (active).

As for `O=C(Nc1ccc(-c2nc3cc4ccccc4cc3[nH]2)cc1)c1cccc(Br)c1`, the growth in [1] is 12.4%; in assay [2], 66.2%; in assay [3], 36.2%; in assay [4], 25.9%; in assay [5] it was 51.1%; in [6], 37.1%. Besides, the growth was 39% in assay [7]; -6.26% (active) in assay [8]; 41.8% in [9]; 49.4% in [10]; 44.6% in assay [11]; 13.1% in assay [12]. Besides, the growth is 51.8% in [13]; 35.1% in assay [14]; 18.2% in [15]; 68.5% in assay [16]; 77% in [17]; 85.4% in [18]. The growth in assay [19] was 76.4%.

As to `CCOc1ccccc1CN1CCc2nc3cc(C(C)(C)C)[nH]n3c(=O)c2C1`, the growth is 94.8% in assay [1]; 105% in [2]; 94.8% in assay [3]; 104% in assay [4]; 109% in assay [5]; 101% in assay [6]. The growth in [7] is 102%; in assay [8], 96.7%; in assay [9], 112%; in assay [10], 98.3%; in assay [11], 104%; in [12] it was 93.4%. Further, the growth was 97.6% in assay [13]; 95.4% in [14]; 99.9% in assay [15]; 101% in [16]; 91.8% in [17]; 94.7% in [18]. The growth in assay [19] is 88.5%.

With `Cc1ccc(C(=O)c2oc3ccc4c(C)cc(=O)oc4c3c2C)cc1`, the growth in assay [1] is 14.3%; in assay [2], 67.8%; in [3] it was 41.4%; in assay [4], 18.6%; in [5], 7.34% (active); in assay [6] it was -56.6% (active). The growth in [7] was 29.4%; in assay [8], 33.2%; in assay [9], 51.4%; in [10], 32.1%; in [11], 30.5%; in assay [12], 9.48% (active). Besides, the growth in [13] was 27.2%; in [14], 32.9%; in assay [15], 15.2%; in assay [16], 32.3%; in assay [17], 17.1%; in assay [18], 7.13% (active). The growth in assay [19] is 12.7%.

As for `Cc1ccc(S(=O)(=O)c2c(COC(=O)c3cccc(C)c3)c(-c3ccccc3)nn2C)cc1`, the growth in [1] was -44.5% (active); in assay [2], 107%; in assay [3], 24.6%; in assay [4], -32.4% (active); in assay [5] it was 48.5%; in assay [6], 77.6%. The growth in assay [7] is 88.7%; in assay [8], -22.8% (active); in assay [9], -68.4% (active); in assay [10], 27.2%; in [11], 89.1%; in assay [12] it was 103%. The growth in [13] is 113%; in [14], 91%; in [15], 107%; in assay [16], 123%; in assay [17], -7.63% (active); in [18], -11.2% (active). Moreover, in assay [19], the growth was 1.41% (active).

Take `COc1ccc(Nc2cc(C)nc(NCc3ccccc3)n2)cc1`: the growth is 11% in assay [1]; 49% in [2]; 57.1% in assay [3]; 15.8% in assay [4]; 28.1% in assay [5]; 61.9% in assay [6]. Moreover, the growth was 69.3% in assay [7]; -57.5% (active) in assay [8]; 63.9% in assay [9]; 31.1% in [10]; 38.2% in [11]; 42% in assay [12]. Further, the growth in assay [13] was 37.9%; in assay [14], 36.3%; in assay [15] it was 30.8%; in [16] it was 81%; in assay [17], -3.8% (active); in [18], 3.02% (active). The growth in assay [19] was 0.982% (active).

These data come from PubChem BioAssay (NCI).
